GAA850 FXN act: FXN promoter activators, primary screen, cell-based, luciferase luminescence, HEK293 lucGAA850; activation, % at 6 µM; actives 0.56% (n = 360,000); HEK293 lucGAA850 FXN promoter luciferase reporter, 24 h; percent of 10 µM SAHA response;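 active = activation above the average of all compounds screened plus 3 SD, cutoff fixed separately per campaign, cut at about 7.5% in these data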;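 note: 0% = DMSO wells and 100% = 10 µM SAHA wells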
HSF1 inh: HSF1 inhibitors in luciferase reporter cells, primary screen, cell-based, NIH3T3, luminescence | NIH3T3-HGL HSE-luciferase, MG132-induced, luminescence 8 h; hits give low values | activity change, negative = inhibition, % at 7.5 µM (by protocol) | actives 0.77% (n = 300,000) | AID 2098, 2009;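 active = more than half of replicate wells show activity change below -50%, luminescence cut by over half; inconclusive = some wells, but at most half, below -50%; inactive = no replicate well below -50%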;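 note: luciferase reports HSF-1 transcriptional activity via heat shock element; 0% = median of DMSO wells and -100% = zero luminescence signal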
AHR act: AHR activators, primary screen, cell-based, luminescence, luciferase reporter, human; AHR-responsive luciferase reporter cells; Aryl hydrocarbon receptor (Homo sapiens), P35869; actives 2.5% (n = 320,000); AID 2796, 2010; activation, % at 5 µM; in the data active = activation above about 47%;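 note: 0% = vehicle wells and 100% = reference agonist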
DAX1 inh: DAX1 (NR0B1) inhibitors, primary screen, cell-based, HEK293, Gal4-DAX1, luciferase luminescence. Nuclear receptor subfamily 0 group B member 1 (Homo sapiens), P51843. HEK293 Gal4-DAX1 luciferase reporter. inhibition, % at 6.75 µM. actives 0.99% (n = 340,000);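 active = inhibition above the mean over all tested compounds plus 3 SD, cut at about 4.2% in these data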;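 note: 0% = DAX1-transfected cells with DMSO and 100% = empty-vector control cells with DMSO; inhibition shows as a rise in luminescence from relieved DAX1 repression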
Target sequence (P51843 207-470 limits assumed): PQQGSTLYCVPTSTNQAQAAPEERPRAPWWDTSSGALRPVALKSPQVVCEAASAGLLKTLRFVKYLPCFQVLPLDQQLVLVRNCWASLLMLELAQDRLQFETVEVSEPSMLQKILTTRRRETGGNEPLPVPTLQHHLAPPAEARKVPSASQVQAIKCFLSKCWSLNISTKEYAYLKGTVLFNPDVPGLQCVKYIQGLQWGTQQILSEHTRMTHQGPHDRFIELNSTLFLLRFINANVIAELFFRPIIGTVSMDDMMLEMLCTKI
HSF1 activator: HSF-1 activators, primary screen, NIH3T3-HGL cells, MG132 stress, luminescence, single point; actives 1.7% (n = 300,000); activation, % at 9 µM; NIH3T3-HGL HSF-1 luciferase reporter, 8 h; 100% = twice DMSO control signal;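 active = mean replicate activation of at least 50% with a set share of replicates each reaching 50%; inconclusive = only one of those two conditions met; inactive = mean below 50% and too few replicates reaching it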;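 note: 0% = median of the neutral control wells and 100% = twice that signal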
HSP90 inh: HSP90 inhibitors, primary screen, cell lysate, luminescence | Heat shock protein HSP 90 (rabbit reticulocyte lysate; luciferase refolding) | actives 0.91% (n = 290,000) | Rabbit reticulocyte lysate, luciferase refolding luminescence, 3 h | inhibition, % at 5.6 µM;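 active = inhibition above the screen-wide mean plus 3 SD, computed separately per campaign, cut at about 16% in these data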;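 note: 0% = DMSO wells and 100% = 60 µM geldanamycin wells; inhibitors lower the luminescence because luciferase stays unfolded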
HSP90 inh confirm: HSP90 inhibitors, confirmation, cell lysate, luminescence. shares compounds with HSP90 inh. rabbit reticulocyte lysate, luciferase refolding luminescence, 3 h. inhibition, % at 5.9 µM. actives 64% (n = 2,300). AID 1846, 2009; in the data active = inhibition above about 18%;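 note: 0% = vehicle wells and 100% = reference inhibitor wells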
luciferase ctr: firefly luciferase inhibitors, HSP90 counter-screen, confirmation, artefact control for HSP90 inhibitor project, biochemical, luminescence, triplicate; shares compounds with HSP90 inh; inhibition, % at 5.9 µM; actives 48% (n = 2,300); purified native firefly luciferase;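 active = inhibition above the mean inhibition of all tested sample wells plus 3 SD, cut at about 10% in these data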;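 note: 0% = DMSO with luciferase and 100% = wells lacking luciferase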
* = called active by the depositor; ? = inconclusive; / = no result given. Sampled rows, rich in hits. Any-hit rate of the full collection: about 5.9%.

SMILES	GAA850 FXN act	HSF1 inh	AHR act	DAX1 inh	HSF1 activator	HSP90 inh	HSP90 inh confirm	luciferase ctr
COc1ccc2nc(NC(=O)c3ccco3)sc2c1	-2	-11	-6	-3	1	41*	58*	56*
CCCn1c2ccccc2c2nnc(SCC(=O)OC)nc21	-1	-5	2	-1	-5	5	/	/
COc1ccc(N2CCN(/C(=N\S(=O)(=O)c3ccccc3)Nc3nc(C)cc(C)n3)CC2)cc1	2	-6	11	-2	20	39*	-4	-6
COc1ccc(C)cc1NC(=O)c1cccc(C(=O)Nc2cc(C)ccc2OC)c1	1	3	4	2	13	2	/	/
O=C(Nc1ccc(NC(=O)c2ccccc2F)cn1)c1ccco1	1	-2	-4	-3	-6	28*	52*	36*
CCOC(=O)CON1C(=O)c2ccccc2C1=O	1	-13	0	0	-3	26*	-4	-6
CCCCN(C)C(=O)c1cc2cc3ccc(OC)cc3nc2s1	4	6	-6	-1	34	30*	39*	27*
NC(=O)NC(=O)C(Nc1ccc(N2CCCCC2)cc1)c1ccccc1 (stereo unspecified)	-3	-3	14	0	-17	23*	10	6
CC(=O)N(CCC(Cc1ccccc1)c1ccco1)Cc1ccco1 (stereo unspecified)	1	/	2	0	/	22*	4	2
N#Cc1nc(-c2cccc3ccccc23)oc1N1CCCCC1	-1	20	6	0	26	21*	0	-12
CCOC(=O)/C(C#N)=C/c1c(Oc2cccc(C)c2)nc2ccccn2c1=O	-2	2	4	0	-14	29*	-5	-7
CC1CC(C)CN(CCCNC(=O)CN2C(=O)CSc3ccc(S(=O)(=O)N4CCOCC4)cc32)C1 (stereo unspecified)	1	0	-1	1	-7	6	/	/
CCCCCCCCC1=NCCc2c1[nH]c1ccccc21	-1	-1	36	1	17	10	/	/
CC1CCN(c2ccc(-c3cccc(NC(=O)C(F)(F)F)c3)nn2)CC1	-10	-82*	-9	-6	-84	19*	56*	-18
O=C(Nc1nnc([C@@H]2C[C@H](O)[C@@H](CO)O2)s1)NC1CCCCC1	1	/	/	/	/	/	/	/
Cc1ccc(C(=O)N/C(=C\c2sccc2C)C(=O)NCc2ccco2)cc1	1	-9	1	0	8	25*	-4	-2
CCc1ccc(NC(=O)NCCN2CCCCC2)cc1	2	0	1	1	-9	-3	/	/
COc1ccc(C(=O)NCCS(=O)(=O)N2CCCC2)cc1	-1	-1	2	0	5	/	/	/
Cc1cc(NC(=O)CSc2nc3cc(C(=O)NCCCOC(C)C)ccc3c(=O)n2Cc2ccco2)no1	-3	-12	-1	1	-14	-5	/	/
c1ccc(Nc2ncnc3sccc23)cc1	1	0	3	-1	-6	-4	/	/
O=c1c(Cl)c(N2CCCCC2)cnn1-c1nc2ccccc2[nH]1	-11	-34	-9	-4	-44	65*	86*	80*
CC1(C)Cc2ccccc2C2=NNC(=O)C2=N1	-4	25	2	-3	42	17*	34*	-7
COc1ccc(CCNC(=O)CCCc2nnc3n(C)c(=O)c4sccc4n23)cc1OC	0	0	-2	1	9	2	/	/
CCc1nnc(N/N=C/c2cccs2)n1N	2	17	15	-2	28	66*	-1	-5
Fc1ccccc1Nc1nc2ccccc2o1	2	19	5	2	39	24*	41*	28*
SMILES	GAA850 FXN act	HSF1 inh	AHR act	DAX1 inh	HSF1 activator	HSP90 inh	HSP90 inh confirm	luciferase ctr
CCc1nnc(NC(=O)CSc2nc(C)c3c(c2C#N)CCCC3)s1	-1	-45	-8	0	-55	21*	7	0
CC1=CC(C)(C)Nc2ccc(OC(=O)c3cccnc3)cc21	7	-6	-14	-2	-8	13	/	/
CC(=O)c1cccc(NC(=O)c2ccc3c(c2)CCN3S(=O)(=O)c2ccccc2)c1	4	6	8	-3	22	20*	2	-6
CCOc1ccccc1Nc1nc(-c2sc(NC(=O)c3ccc([N+](=O)[O-])cc3)nc2C)cs1	/	-45	30	/	-48	79*	20*	-4
CCCN(CC(=O)Nc1ccccc1OC)C(=O)CN1C(=O)NC(C)(C)C1=O	2	/	/	0	/	/	/	/
COc1cc(C(=O)N/N=C(\c2ccccc2)c2ccccn2)cc(OC)c1OC	-4	7	25	-2	-1	2	/	/
COc1ncnc2c1ncn2CCCN[C@H](C)c1cccc2ccccc12	2	/	/	1	/	/	/	/
Cc1ccc(-c2csc(NC(=O)c3ccc(-c4ccccc4)cc3)n2)o1	1	-25	8	-3	-27	37*	36*	0
COc1ccccc1C(=O)Nc1nc2ccccc2[nH]1	-14	-83*	30	-4	-86	98*	97*	92*
COCC(=O)/C=C1\Sc2ccccc2N1C	3	-36	-2	-1	-48	-2	/	/
O=C(NC(c1ccccc1)c1ccc2ccccc2n1)C1CCN(Cc2cccc(C(F)(F)F)c2)CC1 (stereo unspecified)	-1	/	/	/	/	/	/	/
CCO[C@H]1OC(C(=O)N2CCN(C)CC2)=C[C@@H](c2csc3ccccc23)[C@@H]1CCCO	2	1	1	0	-1	18*	-4	-6
COc1ccc(Nc2c(-c3ccc(OC)cc3)nc3cnccn23)cc1	4	-13	15	0	-22	-7	/	/
